Compound activity as filed in PubChem.
HEK cytotox – Cytotoxic Profiling in HEK 293 Cell Line of Diverse Libraries Using Quantitative High-Throughput Screening; 94,000 compounds, 6.6% hits; HEK 293 viability, ATP luminescence (CellTiter-Glo), 48-72 h; Potency, µM (titrated, usually from 115 µM), for inactives: at the top dose activity change, negative = cytotoxicity, hits mostly inhibitors; note: nearly all actives have a fitted effect of over 60% in size
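Read-out: CellTiter-Glo ATP luminescence. Cells: HEK 293, 250 cells/well. Exposure: 48 or 72 hr, 37 degree Celsius.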
NPR1 antag – Natriuretic polypeptide receptor (hNpr1) antagonism - Primary qHTS | HEK293 hNpr1 GloSensor cGMP, ANP-stimulated luminescence | Potency, µM (series often up to 46.3 µM), for inactives: at the highest dose activity change, negative = inhibition, most hits filed as inhibitors | Atrial natriuretic peptide receptor 1 (Homo sapiens), P16066 | 76,000 compounds, 1.6% hits; calls by dose curve; note: nearly all actives have a fitted effect of over 60% in size
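Compound pre-incubated 30 min at room temperature on GloSensor-loaded HEK293 cells stably carrying hNpr1 and the pGS-40F cGMP biosensor. Stimulation uses hNppA at 0.1 nM final; luminescence is taken at baseline and 20 min post-agonist.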
FLuc inh – Firefly luciferase inhibition profiling of diverse chemical library using quantitative high-throughput screening; 76,000 compounds, 2.5% hits; Luciferin 4-monooxygenase (Photinus pyralis), P08659; purified P. pyralis luciferase, luminescence, biochemical; Potency, µM (top dose mostly 115 µM), actives largely listed as inhibitors; note: nearly all actives have a fitted effect of over 65% in size
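Purified P. pyralis luciferase (10nM final) in 50mM Tris acetate pH 7.5, 10mM Mg acetate, 0.01% Tween-20, 0.05% BSA with 10uM D-luciferin and 10uM ATP. Compounds titrated qHTS. Luminescence imaged on CCD.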
NIH3T3 tox – Cytotoxic Profiling in NIH 3T3 Cell Line of Diverse Libraries Using Quantitative High-Throughput Screening; 94,000 compounds, 4.3% hits; AID 1345082, 2018; NIH 3T3 viability, CellTiter-Glo ATP luminescence, 48-72 h; Potency, µM (highest dose often 96.7 µM), for the others: top-dose activity change, negative = cytotoxicity, usual class: inhibitors; note: nearly all actives have a fitted effect of over 55% in size
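Luminescent ATP readout (CellTiter-Glo, 10 min RT) after 48 or 72 hr compound exposure of NIH 3T3 cells seeded at 400 cells/well in 1536-well format; quantitative HTS.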
Active calls of the source: *; [ ] = another dose, or the depositor's remark. Hits are enriched below; roughly 11% of the tested compounds scored in any of these assays. Unless noted, calls come from the whole dose curve; as a rule, active = well fitted curve in the direction sought with a large enough effect; inconclusive = small, poorly fitted or top-dose-only effect, or another doubt; inactive = no such curve, though single readings can be large; an effect the other way counts as inactive or inconclusive. % is set by controls: 0 for no effect and ±100 for the full control effect; potency is the fitted concentration of half-maximal effect.

`CCc1cccc2c(C(CC(=O)NCc3ccco3)c3cccc([N+](=O)[O-])c3)c[nH]c12` (centres undefined) gave HEK cytotox 45µM*, NPR1 antag -5%, FLuc inh inactive and NIH3T3 tox 32µM*.
For O=C(NC1CC1)c1cc(-c2ccc(Cl)cc2Cl)c2nncn2n1 the results were HEK cytotox -5%[172 µM] and NIH3T3 tox inconclusive.
COc1ccc(F)cc1-c1ccc(CN2CCC(NC(=O)Nc3ccc(Cl)cc3)C2)cc1 (centres undefined) was read as HEK cytotox 13µM* and NIH3T3 tox 11µM*.
For COc1ccc(CNC(=O)c2ccc3c(c2)N(C(=O)c2ccc(F)cc2)CC3)cc1 the results were HEK cytotox inconclusive, NPR1 antag -15%, FLuc inh inactive and NIH3T3 tox inconclusive.
For O=C(c1ccccc1F)N1CCCC2(C1)NC(=O)N(Cc1cccc(Cl)c1)C2=O (centres undefined) the results were HEK cytotox inconclusive, NPR1 antag -28%, FLuc inh inactive and NIH3T3 tox -6%.
Screening O=C(COc1ccc(Cl)cc1)N1CCC[C@H]1c1nc(-c2ccc(F)cc2)no1 returned HEK cytotox inconclusive, NPR1 antag -19%, FLuc inh inactive and NIH3T3 tox inconclusive.
`O=C(NC1CCCCC1)N1Cc2[nH]cnc2C[C@H]1c1nc(-c2ccc(F)c(Cl)c2)no1` gave HEK cytotox -29%, NPR1 antag -19%, FLuc inh inconclusive and NIH3T3 tox inconclusive.
Screening c1cnn(-c2ccc(-c3n[nH]c(C4CCOCC4)n3)cc2)c1 returned HEK cytotox 1%, NPR1 antag 11%, FLuc inh inconclusive and NIH3T3 tox inactive.
For COc1ccc2nc3n(c2c1)[C@@H](CNS(=O)(=O)c1ccc(F)cc1)COC3 the results were HEK cytotox -29%[172 µM], NPR1 antag 0%[70.6 µM], FLuc inh inactive and NIH3T3 tox inconclusive.
Screening O=C(Cc1ccc(N(Cc2ccccc2)C(=O)c2ccco2)cc1)NCCc1ccccc1 returned HEK cytotox 50µM*, NPR1 antag -6%, FLuc inh inactive and NIH3T3 tox inconclusive.
Screening O=C(Nc1ccc(Cl)cc1)N1Cc2[nH]cnc2C[C@H]1c1nc(-c2ccc(F)c(Cl)c2)no1 returned HEK cytotox inconclusive, NPR1 antag inconclusive, FLuc inh 7.9µM* and NIH3T3 tox 25µM*.
Screening O=C1CC2(CCN(C(=O)c3ccc4c(c3)OCO4)CC2)Oc2cc(Cl)ccc21 returned HEK cytotox 45µM*, NPR1 antag -8%, FLuc inh inactive and NIH3T3 tox inconclusive.
Cn1c(=O)n([C@H]2CCN(C(=O)c3ccco3)C2)c2ncccc21 was read as HEK cytotox 2% and NIH3T3 tox inactive.
COc1ccc(OC)c(NC(=O)N2C[C@@H](F)C[C@H]2C(=O)N2CCCCC2)c1 was read as HEK cytotox -11%, NPR1 antag 4%, FLuc inh inactive and NIH3T3 tox 11µM*.
Screening COc1cccc(CCC(=O)Nc2ccc(-c3nnc4n3CCCC4)cc2)c1 returned HEK cytotox 14%, NPR1 antag 2%, FLuc inh inactive and NIH3T3 tox -1%.
`O=C(NCc1cccc(Cl)c1)c1ccc2nnc(-c3ccc(OC(F)(F)F)cc3)n2c1` gave HEK cytotox inconclusive and NIH3T3 tox -29%.
For CC(C)(C)C(=O)N1CCCN(Cc2ccc3c(c2)OCO3)c2ccccc21 the results were HEK cytotox inconclusive, NPR1 antag -19%, FLuc inh inactive and NIH3T3 tox inconclusive.
CC(=O)N1CCN(c2nc3c(s2)CC(C(=O)Nc2ccc(F)c(Cl)c2)CC3)CC1 (centres undefined) was read as HEK cytotox 7.9µM*, NPR1 antag inconclusive, FLuc inh inactive and NIH3T3 tox 20µM*.
Cc1ncsc1CN1CCC(N2CC3(CCCCC3)C2c2ccccc2)CC1 (centres undefined) was read as HEK cytotox 45µM* and NIH3T3 tox inconclusive.
Screening CNC(=O)c1cc(C2CC2)nc2onc(C3CCN(C(=O)c4ccc(Cl)nc4)CC3)c12 returned HEK cytotox -8% and NIH3T3 tox -24%.
